# The list is not random: actives were taken first. Their share in the collection is about 7.4%.
# FLuc modulator – firefly luciferase modulation, counter-screen for miR-21 project; P08659; purified FLuc, Km substrates, luminescence inhibition; Potency, µM (series often up to 57.5 µM), inactives show top-dose activity change, negative = inhibition, hits mostly inhibitors; hit rate 6.9% among 360,000; AID 588342;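 note: plate controls were vehicle for no effect and reference inhibitor for full effect; nearly all actives have a fitted effect of over 55% in size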
# Target sequence (P08659 whole entry, looked up): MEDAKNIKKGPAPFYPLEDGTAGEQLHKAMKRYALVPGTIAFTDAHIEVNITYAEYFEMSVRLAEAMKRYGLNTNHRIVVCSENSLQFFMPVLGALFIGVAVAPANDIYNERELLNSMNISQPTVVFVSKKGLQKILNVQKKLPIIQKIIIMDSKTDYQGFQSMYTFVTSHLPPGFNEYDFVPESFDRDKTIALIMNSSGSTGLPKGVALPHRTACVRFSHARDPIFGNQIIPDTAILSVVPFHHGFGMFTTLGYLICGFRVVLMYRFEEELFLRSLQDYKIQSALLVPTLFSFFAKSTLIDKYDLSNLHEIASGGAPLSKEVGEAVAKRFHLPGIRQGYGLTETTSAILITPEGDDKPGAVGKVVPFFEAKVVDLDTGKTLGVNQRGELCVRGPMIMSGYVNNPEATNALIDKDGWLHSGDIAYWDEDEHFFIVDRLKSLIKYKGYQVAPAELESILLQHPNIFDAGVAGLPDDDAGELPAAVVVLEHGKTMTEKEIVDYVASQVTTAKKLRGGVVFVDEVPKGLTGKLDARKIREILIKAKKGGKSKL
#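 Biochemical qHTS of compounds, final roughly 60 µM downward over six points, against 10 nM purified firefly luciferase using Km concentrations of substrates (10 uM D-luciferin, 10 uM ATP) in Tris acetate pH 7.5 buffer; luminescence output.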
# NPC1 promoter act – activators of NPC1 promoter. Potency, µM (highest dose often 9.22 µM), for the others: at the highest dose activation, usual class: activators. hit rate 2.4% among 320,000. Huh7 NPC1 promoter luciferase reporter, 24 h; note: % of control where 0% means no effect; nearly all actives have a fitted effect of over 60% in size
#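 Huh7 reporter cells (NPC1 promoter driving luciferase) are dosed with compound for 24 h at 37 °C, 5% CO2; luciferase detection reagent is then added and luminescence measured after 10 min at ambient temperature.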
# Rab9 promoter act – activates the Rab9 promoter | Huh7 Rab9 promoter-luciferase reporter, luminescence, 24 h | AID 485297 | Potency, µM (doses to about 9.22 µM), for inactives: at the top dose activation, negative = inhibition, usual class: activators | hit rate 2.8% among 320,000; note: % of control where 0% means no effect; nearly all actives have a fitted effect of over 60% in size
#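 Rab9 promoter-driven luciferase in stably transfected Huh7 cells; 1500 cells/well rested 2 h, exposed to compound in DMSO for 24 h at 37 °C, 5% CO2. Luminescence read 10 min after adding luciferase reagent at ambient temperature.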
# ELG1 genotoxic – genotoxicity induction in ELG1-luciferase HEK293T cells; HEK293T ELG1-luciferase reporter, luminescence, 16 h; Potency, µM (titrated, usually from 46 µM), without a hit: at the top dose activity change, positive = activation, most hits filed as activators; hit rate 1.3% among 330,000; AID 504466; note: % of control where 0% means no effect; nearly all actives have a fitted effect of over 60% in size
#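 Luminescence read-out: rising ELG1-luciferase signal, reflecting elevated ELG1 protein under genetic stress, flags genotoxic compounds. Cells were treated for 16 hr at 37 °C before ONE-Glo detection.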
# SMN2 splice enh – SMN2 splice variant enhancement | HEK293 SMN2-luciferase splicing reporter, luminescence, 30-36 h | Potency, µM (highest dose often 46.1 µM), for inactives: top-dose activity change, positive = activation, actives largely listed as activators | hit rate 2.8% among 210,000 | AID 1458; note: % of control where 0% means no effect; nearly all actives have a fitted effect of over 55% in size
#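 HEK293 cells carry an SMN2 minigene-luciferase reporter in which exon 7 inclusion puts luciferase in frame. Cells were seeded at 2000 cells/well, attached for 10-12 hours, then exposed to compounds for 30-36 hours at 37C before ONE-Glo luminescence.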
# Luc counter – counter-screen: inhibitors of Kinase-Glo firefly luciferase; Q27757; Kinase-Glo luciferase, ATP luminescence, 8 min; Potency, µM (series often up to 38.3 µM), for the others: top-dose activity change, negative = inhibition, most hits filed as inhibitors; hit rate 0.28% among 200,000; AID 1379; note: % is set by controls: 0 for no effect and ±100 for the full control effect; nearly all actives have a fitted effect of over 60% in size
#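 Inhibition of Kinase-Glo luciferase light generation was assessed at 10 uM ATP in pH 7.2 imidazole buffer, with luminescence measured after eight minutes at ambient temperature.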
# * hit, by the source's call; ? = inconclusive; . = no result shown; [ ] = another dose, or the depositor's remark. Calls come from the whole dose curve; as a rule, active = well fitted curve in the direction sought with a large enough effect; inconclusive = small, poorly fitted or top-dose-only effect, or another doubt; inactive = no such curve, though single readings can be large; an effect the other way counts as inactive or inconclusive. Potency is the fitted concentration of half-maximal effect.
SMILES,FLuc modulator,NPC1 promoter act,Rab9 promoter act,ELG1 genotoxic,SMN2 splice enh,Luc counter
CN=C1S/C(=C\c2cc(C)n(-c3ccccc3F)c2C)C(=O)N1C,0.338µM*,?,1.58µM*,?,-46.4%,-18.4%
CC(C)NC(=O)CSc1nnc(-c2ccc(C(C)(C)C)cc2)n1C,?,-3.1%,-2.3%,1.1%,8.1%,-1.8%
COc1ccc(-n2cnc3cc(NCc4ccccn4)ccc32)cc1,16.9µM*,16.1%,21.6%,6.8%,-8.5%,0.8%
COc1ccc(CCNC(=O)c2cnc3ccc(C)cn3c2=O)cc1,-3.1%,.,.,.,16.7%,.
CN(CCC1CCCCO1)C(=O)c1cc(COc2ccc(F)cc2F)on1 (centres undefined),-12.6%,5.6%,5.1%,-1.9%,.,.
COc1ccc2nc(NC(=O)CSc3nnc(C)n3N)sc2c1,3.01µM*,1.58µM*,0.501µM*,7.3µM*,.,.
Nc1ccc2c(c1)C(=O)N(CC1CCCO1)C2=O (centres undefined),-12.0%,6.5%,-1.0%,12.1%,1.5%,0.4%
Cc1ccc(C(=O)/C=C/C(=O)c2ccc(C)cc2)cc1,?,-4.0%,1.0%,-10.6%,-105.2%,-1.0%
O=C(Cc1ccccc1)Nc1nc(-c2ccc(F)c(F)c2)cs1,?,-3.8%,8.6%,-6.8%,.,.
CCOc1ccc(-c2cc(C(=O)O)c3ccccc3n2)cc1,0.675µM*,?,1.58µM*,3.26µM*,11.2µM*,-19.7%
Cc1ccc2nc(-c3ccc(NC(=S)NC4CC(C)(C)NC(C)(C)C4)cc3)sc2c1,10.7µM*,?,?,?,?,-7.6%
Cc1csc2ncc(C(=O)Nc3ccon3)c(=O)n12,-8.0%,12.6%,12.3%,5.1%,-3.5%,-1.6%
Cc1ccc(CSc2nnc(SCC(=O)N/N=C/c3ccc(C(=O)O)cc3)s2)cc1,0.239µM*,-2.1%,-1.1%,6.1%,.,.
COc1cccc(-c2nc3ccc(O)cc3c(=O)o2)c1,4.78µM*,-2.7%,2.3%,1.5%,-10.4%,4.0%
Fc1ccccc1/C=N/n1cc(-c2ccccc2)[nH]c1=S,?,1.12µM*,3.98µM*,2.2%,.,.
O=C(c1cnn(-c2ccccc2)c1)c1cc(F)ccc1O,13.5µM*,?,?,?,.,.
COc1ccc(-c2nnc(SCC(=O)c3ccc([N+](=O)[O-])cc3)o2)cc1OC,1.3%,.,.,.,2.2%,.
CN(C)C(=O)[C@H]1C[C@H]1[C@@H](O)[C@H](CO)NC(=O)[C@H](COCc1ccccc1)NC(=O)OC(C)(C)C,2.8%,0.4%,3.16µM*,-2.1%,.,.
Clc1cncc(Cl)c1N/N=C/c1ccccc1,21.3µM*,27.6%,-0.9%,5.7%,.,.
O=C(Cc1ccc(Cl)cc1)Nc1ccc2oc(-c3ccccc3)nc2c1,0.1%,.,.,.,-3.9%,.
CCOC(=O)C1CCN(c2ncnc3c2oc2ccccc23)CC1,-13.5%,-2.3%,7.5%,-3.2%,-34.4%,-2.3%
CCCCN(C)C(=O)c1cc2cc3cc(OC)ccc3nc2o1,13.5µM*,?,3.55µM*,-2.0%,?,-0.1%
Cc1cc(C(=O)CSc2nnc(Cc3ccccc3)o2)c(C)n1Cc1ccc2c(c1)OCO2,-22.3%,-5.8%,-5.8%,-6.1%,-48.9%,-1.4%
CCC(C)c1ccccc1NC(=S)NC(=O)c1ccco1 (centres undefined),4.3%,1.3%,0.8%,2.7%,.,.
COc1ccc(CNC(=O)CN(Cc2ccco2)C(=O)CNS(=O)(=O)c2ccc(F)cc2)cc1,0.7%,-0.8%,-1.0%,-0.3%,.,.
COc1ccc(-c2cccc(NS(=O)(=O)c3cccc([N+](=O)[O-])c3)c2)nn1,-15.5%,-0.1%,-3.0%,-0.9%,.,.
COc1ccc(-n2ncc3c(NCc4ccco4)ncnc32)cc1,9.53µM*,2.24µM*,1.41µM*,?,?,-0.7%
O=C(/C=C/c1ccccc1Cl)OCC(=O)c1ccc[nH]1,9.53µM*,11.4%,2.3%,6.3%,.,.
Cc1ccc(-c2nn(-c3cccc(F)c3)cc2CN2CCN(c3ccccn3)CC2)o1,?,-0.6%,-15.8%,-9.1%,.,-0.5%
